From PubChem BioAssay
Active and inactive are the calls of the source.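 Rule for the calls, unless noted: active = visually confirmed hit in the image check and inhibition above 20%; inconclusive = visually confirmed hit but inhibition not above 20%; inactive = no visual hit in the image check.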

Legend:
[1] = inhibitors of TNFa-induced NFkB p65 translocation, primary screen, imaging, HUVEC, MLSMR starter and 10KST1 sets (AID 438;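 active = inhibition above 20% together with a positive visual image hit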;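 note: compound added about 3h40 before a 20 min TNFalpha stimulation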;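 for inhibition: signal is the nuclear over cytoplasmic p65 intensity ratio per well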); conditions: HUVEC TNFa-induced p65 nuclear translocation; cell count: measured here: nuclei count (cytotoxicity indicator), at 2.08 µM; inhibition: at 2 µM, stronger effect = higher value, 0% TNFa-plus-vehicle, 100% no-TNFa wells
[2] = reduction of polyQ htt aggregates in cells – imaging, exon1htt(103Q)mCFP cells, high-content imaging, primary screen (AID 483;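 active = visual image review flags a hit and inhibition of aggregation exceeds 20%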;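 note: compound exposure lasted 3 days before fixation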;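 for nuclei count: percent of the per-plate median nuclei count of sample wells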); conditions: exon1htt(103Q)mCFP cell line, aggregate imaging, at 2 µM; inhibition of aggregation: stronger effect = higher value; nuclei count: measured here: cell count, toxicity
[3] = endothelial E-selectin expression blockers – imaging, HUVEC, immunofluorescence, MLSMR starter and 10KST1 sets, primary screen (AID 487); conditions: HUVEC TNFalpha-induced E-selectin immunofluorescence imaging, at 2 µM; inhibition: stronger effect = higher value; nuclei count: measured here: cell number, toxicity;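 for inhibition: signal is fraction of cell area covered by stained E-selectin grains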;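 for nuclei count: 100% = median nuclei count of all wells on the same plate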
[4] = target: Voltage-gated potassium channel subunit beta-2 (Rattus norvegicus) (UniProt P62483); assay: inhibitors of rat Kvbeta2 reductase activity – biochemical, NADPH fluorescence, primary screen (AID 622;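 active = fluorescence slope higher than the sample average by over 3 SD, cut at about -0.22 in these data, passing the limit was not always enough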;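 note: slope of raw intensity against log time taken from 70 to 1610 s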); conditions: recombinant KvBeta, 4-cyanobenzaldehyde reduction, at 10 µM, stronger effect = higher value
Chain of Voltage-gated potassium channel subunit beta-2 (Rattus norvegicus) (P62483 whole entry, looked up): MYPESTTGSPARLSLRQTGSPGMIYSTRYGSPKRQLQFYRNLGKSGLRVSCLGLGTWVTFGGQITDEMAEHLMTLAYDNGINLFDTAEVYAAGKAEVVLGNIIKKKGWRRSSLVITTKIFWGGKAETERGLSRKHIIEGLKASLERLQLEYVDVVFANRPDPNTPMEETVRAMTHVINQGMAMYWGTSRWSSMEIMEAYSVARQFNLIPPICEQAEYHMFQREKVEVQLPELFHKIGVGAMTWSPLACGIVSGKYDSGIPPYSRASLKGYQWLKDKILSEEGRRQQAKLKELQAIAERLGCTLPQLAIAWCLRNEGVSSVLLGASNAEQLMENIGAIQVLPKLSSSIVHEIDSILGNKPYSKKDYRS

[5] = target: Voltage-gated potassium channel subunit beta-2 (Rattus norvegicus) (UniProt P62483); assay: enhancers of rat Kvbeta2 NADPH turnover – biochemical, NADPH fluorescence, primary screen (AID 623;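 active = NADPH fluorescence slope more negative than the mean of all samples by about 3 SD, 99.7% confidence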;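 note: fluorescence intensity change per second fitted from 20 to 320 s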); conditions: Recombinant KvBeta, NADPH fluorescence decrease slope, 10 min; at 10 µM; stronger effect = lower value
[6] = target: Alpha-2C adrenergic receptor (Homo sapiens) (UniProt P18825); assay: compounds altering alpha2C-coupled GIRK flux – cell-based, HEK293 alpha2C/GIRK1/2, thallium flux, primary screen (AID 624;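 active = fluorescence slope after compound addition differing from the mean of all screened samples at 99.7% confidence, in either direction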;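 note: slope of fluorescence ratio to pre-addition baseline per second over 15 to 24 s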); conditions: thallium flux BTC fluorescence, at 10 µM, actives lie on both sides
Chain of Alpha-2C adrenergic receptor (Homo sapiens) (P18825 whole entry, looked up): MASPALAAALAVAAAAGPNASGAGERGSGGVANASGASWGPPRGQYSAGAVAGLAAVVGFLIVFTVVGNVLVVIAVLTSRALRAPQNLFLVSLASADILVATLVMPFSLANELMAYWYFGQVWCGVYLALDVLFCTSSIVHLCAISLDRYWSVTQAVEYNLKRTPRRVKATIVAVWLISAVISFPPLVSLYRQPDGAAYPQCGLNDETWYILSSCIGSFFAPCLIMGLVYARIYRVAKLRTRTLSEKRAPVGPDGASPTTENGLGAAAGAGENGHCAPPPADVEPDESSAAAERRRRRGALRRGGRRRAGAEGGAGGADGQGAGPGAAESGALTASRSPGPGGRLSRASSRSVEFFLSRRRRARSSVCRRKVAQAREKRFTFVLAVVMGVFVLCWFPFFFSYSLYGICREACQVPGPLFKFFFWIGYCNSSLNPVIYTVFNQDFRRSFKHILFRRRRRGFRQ

[7] = blockers of RIG-like receptor reporter activation – cell-based, Sendai virus stimulus, luciferase, 10K MLSCN set, TLR/RLR signaling modifier project, primary screen (AID 602276;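 active = inhibition at or above 50% at 10 µM; inactive = inhibition below 50%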;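 note: firefly luciferase from ISG56 promoter only with Renilla not read in this screen; 0% = Sendai virus plus DMSO and 100% = medium plus DMSO without virus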); conditions: HEK293 RL24 IRF3 luciferase reporter, at 10 µM, stronger effect = higher value
[8] = TLR3 IRF3 reporter activation blockers – cell-based, poly I:C stimulus, luciferase, 10K MLSCN set, primary screen (AID 602277;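 active = inhibition of the reporter signal at or above 50%; inactive = inhibition below 50%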); conditions: HEK293-TLR3 RL24 IRF3 luciferase reporter, at 10 µM, stronger effect = higher value

| Compound | cell count [1] | inhibition [1] | inhibition of aggregation [2] | nuclei count [2] [%] | inhibition [3] | nuclei count [3] [%] | fluorescence slope [4] | NADPH fluorescence slope [5] | slope [6] | inhibition [7] | inhibition [8] |
| --- | --- | --- | --- | --- | --- | --- | --- | --- | --- | --- | --- |
| COC(=O)/C=c1\sc2ncnn2c1=O | 286 | -11% (inactive) | 6.6% (inactive) | 111 | -34.9% (inactive) | 107 | -0.624 (inactive) | -1.3e-05 (inactive) | 0.00688 (inactive) | 18.3% (inactive) | 26.1% (inactive) |
| CSCC[C@@H](Nc1nc(-c2ccccc2)nc2c1oc1ccccc12)C(=O)O | 322 | 1.9% (inactive) | -20.9% (inactive) | 83.4 | -92.1% (inactive) | 123 | -0.442 (inactive) | 9.3e-06 (inactive) | 0.00719 (inactive) | 4.35% (inactive) | 41% (inactive) |
| Cc1ccc(CNC(=O)C2CC(=O)OC23CCCC3)c(C)c1 (stereo unspecified) | 410 | 17.5% (inactive) | -25.4% (inactive) | 104 | 8.3% (inactive) | 102 | -0.593 (inactive) | 4.6e-07 (inactive) | 0.00501 (inactive) | 17.7% (inactive) | 20.9% (inactive) |
| O=C(CC1(O)C(=O)Nc2ccccc21)c1ccc2c(c1)OCO2 (stereo unspecified) | 484 | 4.5% (inactive) | -8.1% (inactive) | 102 | -22.5% (inactive) | 110 | -0.384 (inactive) | 2.8e-06 (inactive) | 0.00339 (inactive) | 10.1% (inactive) | 35.2% (inactive) |
| CCCC1CCC(C(=O)Nn2cnc3ccccc3c2=O)CC1 (stereo unspecified) | 271 | 3.9% (inactive) | 17.1% (inactive) | 86.9 | 33.8% (inactive) | 77.6 | -0.478 (inactive) | 2.4e-05 (inactive) | 0.00566 (inactive) | 6.74% (inactive) | 21.4% (inactive) |
| CN(C1CCCCC1)S(=O)(=O)c1ccc(S(=O)(=O)N2CCCC2)cc1 | 737 | -10.5% (inactive) | -9.6% (inactive) | 100 | -78.3% (inactive) | 126 | -0.432 (inactive) | -2.1e-05 (inactive) | 0.00521 (inactive) | 16.1% (inactive) | 21.2% (inactive) |
| c1ccc(CCc2nc(-c3cccnc3)no2)cc1 | 647 | 3.1% (inactive) | 5% (inactive) | 93 | -102% (inactive) | 132 | -0.636 (inactive) | 1.1e-05 (inactive) | 0.00345 (inactive) | -30.7% (inactive) | -90.7% (inactive) |
| O=C(CSc1nnnn1C1CCCC1)Nc1cccc(NC(=O)c2ccco2)c1 | 747 | -15.8% (inactive) | 21.9% (inactive) | 56.9 | -76.4% (inactive) | 132 | -0.329 (inactive) | 2.2e-05 (inactive) | 0.00506 (inactive) | 5.72% (inactive) | 9.32% (inactive) |
| COCc1nnc(NS(=O)(=O)c2ccc(Br)cc2)s1 | 757 | -12.1% (inactive) | 13.5% (inactive) | 102 | 30.4% (inactive) | 90.2 | -0.362 (inactive) | 4.4e-05 (inactive) | 0.00659 (inactive) | 18.1% (inactive) | 19.6% (inactive) |
| CCN1CCN(CCNC(=O)c2cn(C(C)c3ccccc3F)nn2)CC1 (stereo unspecified) | 560 | -29.6% (inactive) | -18.1% (inactive) | 112 | -32.9% (inactive) | 110 | -0.61 (inactive) | -1.9e-05 (inactive) | 0.00807 (inactive) | 12% (inactive) | 9.63% (inactive) |
| CC(C)C(=O)Nc1ccc(-c2nc3cccnc3o2)cc1 | 413 | 6.7% (inactive) | 12.8% (inactive) | 109 | 23.3% (inactive) | 107 | -0.262 (inactive) | 4.8e-06 (inactive) | 0.0065 (inactive) | -33.7% (inactive) | -147% (inactive) |
| CS(=O)(=O)N1CCCC(C(=O)NCCCN2CCc3ccccc3C2)C1 (stereo unspecified) | 228 | 3.4% (inactive) | 10.5% (inactive) | 83.5 | 35.8% (inactive) | 83.4 | -0.54 (inactive) | -1.5e-05 (inactive) | 0.00591 (inactive) | -8.77% (inactive) | 5.97% (inactive) |
| CCOC(=O)CSc1nc2cc(C(=O)N3CCC(C(N)=O)CC3)ccc2c(=O)n1-c1ccccc1 | 391 | 4.8% (inactive) | -5.8% (inactive) | 93.5 | -26.1% (inactive) | 95.3 | -0.37 (inactive) | -5.8e-05 (inactive) | 0.00452 (inactive) | 10.8% (inactive) | 9.87% (inactive) |
| Cn1nnnc1SCSc1nnnn1C | 626 | -16.6% (inactive) | 4.1% (inactive) | 56.1 | -58% (inactive) | 93.3 | -0.585 (inactive) | -4.7e-05 (inactive) | 0.00536 (inactive) | 0.0465% (inactive) | -3.07% (inactive) |
| CNC(=O)CSc1nnc(-c2cccc(S(=O)(=O)N3CCOCC3)c2)n1-c1ccc(F)cc1 | 474 | 7.2% (inactive) | 13.2% (inactive) | 104 | -18.5% (inactive) | 106 | -0.376 (inactive) | -6.4e-05 (inactive) | 0.00569 (inactive) | 6.45% (inactive) | 26% (inactive) |
| COc1cccc(N(C(=O)c2ccco2)C(C(=O)NC2CCCC2)c2ccc(N(C)C)cc2)c1 (stereo unspecified) | 582 | -1.6% (inactive) | -38.4% (inactive) | 98.6 | 5.4% (inactive) | 77.9 | -0.44 (inactive) | -0.000142 (inactive) | 0.00648 (inactive) | 6.61% (inactive) | 15.9% (inactive) |
| COc1ccc(S(=O)(=O)NCC(=O)N(CC(=O)NCC2CCCO2)c2ccccc2C)cc1 (stereo unspecified) | 251 | 2.2% (inactive) | -8.4% (inactive) | 106 | -22.6% (inactive) | 96.9 | -0.399 (inactive) | -6.5e-06 (inactive) | 0.00632 (inactive) | 19.2% (inactive) | 18.4% (inactive) |
| Cc1cc(C)cc(NS(=O)(=O)c2ccc3[nH]c(=O)[nH]c3c2)c1 | 378 | -5.5% (inactive) | 2.4% (inactive) | 112 | -23.4% (inactive) | 115 | -0.392 (inactive) | 4.9e-07 (inactive) | 0.00328 (inactive) | 16.1% (inactive) | 36.9% (inactive) |
| Clc1cccc(Cl)c1COc1ccncc1 | 353 | 4.4% (inactive) | 11.7% (inactive) | 89.4 | 7.5% (inactive) | 104 | -0.516 (inactive) | 7.2e-05 (inactive) | 0.00644 (inactive) | -16.2% (inactive) | -12% (inactive) |
| Clc1ccccc1OCCCCn1ccnc1 | 425 | -0.2% (inactive) | -10.9% (inactive) | 97.3 | 14.5% (inactive) | 106 | -0.464 (inactive) | -5.3e-05 (inactive) | 0.0106 (active) | -3.32% (inactive) | 5.03% (inactive) |
| O=C(NCCCN1CCCC1=O)C1CCN(S(=O)(=O)N2CCOCC2)CC1 | 195 | 25.3% (active) | 17.1% (inactive) | 94.9 | 27.7% (inactive) | 81.9 | -0.362 (inactive) | -4.9e-05 (inactive) | 0.00575 (inactive) | -12.7% (inactive) | -7.16% (inactive) |
| COCCOC(=O)C1=C(N)OC2=C(C(=O)CC(C)(C)C2)C1c1cccnc1 (stereo unspecified) | 662 | 4.8% (inactive) | 9.7% (inactive) | 139 | 22.6% (inactive) | 112 | -0.452 (inactive) | -4.3e-05 (inactive) | 0.00687 (inactive) | -8.98% (inactive) | 19% (inactive) |
| CC1CCc2nn(CC(=O)NCc3ccc(F)cc3)cc2C1 (stereo unspecified) | 919 | 1.2% (inactive) | -5.6% (inactive) | 112 | -72.4% (inactive) | 119 | -0.628 (inactive) | -3.4e-06 (inactive) | 0.00689 (inactive) | -0.348% (inactive) | 20.2% (inactive) |
| COC(=O)c1ccc(C(=O)OC)c(NC(=O)Nc2ccc3c(c2)OCO3)c1 | 279 | -7.1% (inactive) | 2.1% (inactive) | 94.2 | -15.8% (inactive) | 95.1 | -0.417 (inactive) | 7.6e-06 (inactive) | 0.00311 (inactive) | -24.9% (inactive) | -44.2% (inactive) |
| COc1cc(Nc2cc(C)nc3ncnn23)cc(OC)c1OC | 649 | -6.3% (inactive) | -4.4% (inactive) | 109 | -23.8% (inactive) | 112 | -0.56 (inactive) | 1.9e-05 (inactive) | 0.0068 (inactive) | 1.55% (inactive) | 31.7% (inactive) |
| CCCSc1nnc2nc3c(nn12)c1ccccc1n3C | 572 | 4.4% (inactive) | -6.3% (inactive) | 109 | 5.3% (inactive) | 107 | -0.519 (inactive) | -6.9e-05 (inactive) | 0.0026 (inactive) | 5.91% (inactive) | 27.8% (inactive) |
